This is an account of results in PubChem BioAssay.

The structures appear in SMILES notation. The source made the active and inactive calls.

Assay [1] is described as follows: binders of probe aFSTL3 on microarray, primary screen, stem cell growth factor project, biochemical, small-molecule microarray, fluorescence 635/667 (AID 1064).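 Further: measures binding of the biotinylated anti-FSTL3 antibody to printed compounds.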 Particulars: higher = more signal.
The nature of assay [2]: binders from COS7 lysate, DM2A8 probe, primary screen, torsin A project, cell lysate, small-molecule microarray, fluorescence 635/667 (AID 1065). Particulars: higher = more signal, COS7 lysate expressing mutant human TOR1A.
Assay [3] can be described thus: binders of probe aFGF2 on microarray, primary screen, stem cell growth factor project, biochemical, small-molecule microarray, fluorescence 635/667 (AID 1067).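 Further: measures binding of biotinylated aFGF2 protein to printed compounds on slides; z-score merges feature fluorescence and signal-to-noise across triplicate slides.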 Conditions: higher = more signal.
A short description of assay [4]: binders of probe aFGF10 on microarray, primary screen, stem cell growth factor project, biochemical, small-molecule microarray, fluorescence 635/667 (AID 1071).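 Further: score merges 667 nm spot intensity and signal to noise from triplicate slides.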 Conditions: higher = more signal.
The target of assay [5] is Neurogenic locus notch homolog protein 2 (Homo sapiens) (UniProt Q04721). In words: Notch2 binders on small-molecule microarrays, primary screen, biochemical, small-molecule microarray, 635 nm fluorescence, stem cell growth factors (AID 1073). Particulars: Notch2 binding, higher = more signal.
Chain of Neurogenic locus notch homolog protein 2 (Homo sapiens) (Q04721 whole entry, looked up, canonical isoform): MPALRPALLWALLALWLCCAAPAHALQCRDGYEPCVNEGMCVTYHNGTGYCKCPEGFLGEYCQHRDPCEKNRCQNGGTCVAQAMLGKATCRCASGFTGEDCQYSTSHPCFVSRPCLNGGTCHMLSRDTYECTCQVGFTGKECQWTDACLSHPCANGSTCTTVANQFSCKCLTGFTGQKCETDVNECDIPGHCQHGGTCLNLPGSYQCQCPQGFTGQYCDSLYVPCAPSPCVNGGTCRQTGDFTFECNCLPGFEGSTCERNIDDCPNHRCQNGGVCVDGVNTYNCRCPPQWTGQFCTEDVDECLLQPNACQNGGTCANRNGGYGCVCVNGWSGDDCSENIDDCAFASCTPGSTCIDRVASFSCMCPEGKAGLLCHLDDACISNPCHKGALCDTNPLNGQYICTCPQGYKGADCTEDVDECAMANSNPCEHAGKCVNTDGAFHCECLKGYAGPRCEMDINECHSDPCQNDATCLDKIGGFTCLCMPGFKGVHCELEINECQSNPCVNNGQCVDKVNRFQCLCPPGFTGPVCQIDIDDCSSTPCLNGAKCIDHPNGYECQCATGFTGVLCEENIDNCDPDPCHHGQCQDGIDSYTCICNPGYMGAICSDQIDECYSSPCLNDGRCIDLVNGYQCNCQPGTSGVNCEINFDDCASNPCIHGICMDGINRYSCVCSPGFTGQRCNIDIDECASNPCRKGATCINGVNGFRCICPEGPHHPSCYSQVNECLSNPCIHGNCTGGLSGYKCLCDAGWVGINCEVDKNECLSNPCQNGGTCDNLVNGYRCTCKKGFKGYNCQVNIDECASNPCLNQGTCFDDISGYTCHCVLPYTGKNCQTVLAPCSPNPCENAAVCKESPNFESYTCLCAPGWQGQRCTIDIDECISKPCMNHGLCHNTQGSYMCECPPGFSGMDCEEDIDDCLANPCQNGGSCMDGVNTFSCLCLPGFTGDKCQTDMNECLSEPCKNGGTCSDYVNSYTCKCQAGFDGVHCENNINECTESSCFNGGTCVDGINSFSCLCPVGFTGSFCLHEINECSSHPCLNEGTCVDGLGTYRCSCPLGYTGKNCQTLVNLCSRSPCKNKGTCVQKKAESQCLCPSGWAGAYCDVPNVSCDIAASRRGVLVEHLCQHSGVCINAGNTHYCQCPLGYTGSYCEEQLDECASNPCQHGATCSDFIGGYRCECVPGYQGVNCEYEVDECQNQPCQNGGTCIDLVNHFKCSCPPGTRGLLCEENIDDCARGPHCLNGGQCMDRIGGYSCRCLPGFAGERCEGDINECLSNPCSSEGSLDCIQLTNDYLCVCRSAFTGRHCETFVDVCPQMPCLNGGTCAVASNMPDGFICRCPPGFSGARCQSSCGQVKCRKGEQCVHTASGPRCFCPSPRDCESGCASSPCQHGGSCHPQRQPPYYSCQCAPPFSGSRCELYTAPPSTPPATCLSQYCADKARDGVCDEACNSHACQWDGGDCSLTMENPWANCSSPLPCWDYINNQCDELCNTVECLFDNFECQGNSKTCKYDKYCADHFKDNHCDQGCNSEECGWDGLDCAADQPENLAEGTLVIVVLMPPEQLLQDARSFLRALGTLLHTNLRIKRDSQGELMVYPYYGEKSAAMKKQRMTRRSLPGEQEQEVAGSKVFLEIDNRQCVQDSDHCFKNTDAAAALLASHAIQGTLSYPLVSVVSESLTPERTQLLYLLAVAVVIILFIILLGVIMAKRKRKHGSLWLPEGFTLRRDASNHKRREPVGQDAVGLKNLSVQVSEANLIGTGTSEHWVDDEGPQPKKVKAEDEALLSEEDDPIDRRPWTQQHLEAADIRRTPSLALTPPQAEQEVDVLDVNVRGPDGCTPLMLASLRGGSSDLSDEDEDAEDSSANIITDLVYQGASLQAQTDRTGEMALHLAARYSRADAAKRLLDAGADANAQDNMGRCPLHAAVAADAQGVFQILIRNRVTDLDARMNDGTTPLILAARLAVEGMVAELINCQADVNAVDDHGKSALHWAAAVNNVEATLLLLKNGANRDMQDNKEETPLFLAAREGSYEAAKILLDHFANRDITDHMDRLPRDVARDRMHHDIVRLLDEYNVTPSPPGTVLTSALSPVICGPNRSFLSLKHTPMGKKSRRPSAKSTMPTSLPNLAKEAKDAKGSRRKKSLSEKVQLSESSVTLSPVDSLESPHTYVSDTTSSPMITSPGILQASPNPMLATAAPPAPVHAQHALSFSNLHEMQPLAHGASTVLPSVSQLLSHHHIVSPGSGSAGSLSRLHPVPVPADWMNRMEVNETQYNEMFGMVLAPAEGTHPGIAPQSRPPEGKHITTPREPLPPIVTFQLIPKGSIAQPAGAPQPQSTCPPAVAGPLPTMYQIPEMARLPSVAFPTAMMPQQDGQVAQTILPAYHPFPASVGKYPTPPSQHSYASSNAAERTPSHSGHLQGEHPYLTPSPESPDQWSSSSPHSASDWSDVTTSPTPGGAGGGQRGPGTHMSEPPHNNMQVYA
For assay [6], the target named is Pro-neuregulin-1, membrane-bound isoform (Homo sapiens) (UniProt Q02297). In words: NRG1 binders on small-molecule microarrays, primary screen, psychiatric disease protein project, biochemical, small-molecule microarray, fluorescence 635/667 (AID 1075).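 Further: score combines 667 nm spot fluorescence with signal to noise.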 Particulars: NRG1 binding, 635 nm fluorescence, higher = more signal.
Chain of Pro-neuregulin-1, membrane-bound isoform (Homo sapiens) (Q02297 whole entry, looked up, the tested form may be a part, canonical isoform): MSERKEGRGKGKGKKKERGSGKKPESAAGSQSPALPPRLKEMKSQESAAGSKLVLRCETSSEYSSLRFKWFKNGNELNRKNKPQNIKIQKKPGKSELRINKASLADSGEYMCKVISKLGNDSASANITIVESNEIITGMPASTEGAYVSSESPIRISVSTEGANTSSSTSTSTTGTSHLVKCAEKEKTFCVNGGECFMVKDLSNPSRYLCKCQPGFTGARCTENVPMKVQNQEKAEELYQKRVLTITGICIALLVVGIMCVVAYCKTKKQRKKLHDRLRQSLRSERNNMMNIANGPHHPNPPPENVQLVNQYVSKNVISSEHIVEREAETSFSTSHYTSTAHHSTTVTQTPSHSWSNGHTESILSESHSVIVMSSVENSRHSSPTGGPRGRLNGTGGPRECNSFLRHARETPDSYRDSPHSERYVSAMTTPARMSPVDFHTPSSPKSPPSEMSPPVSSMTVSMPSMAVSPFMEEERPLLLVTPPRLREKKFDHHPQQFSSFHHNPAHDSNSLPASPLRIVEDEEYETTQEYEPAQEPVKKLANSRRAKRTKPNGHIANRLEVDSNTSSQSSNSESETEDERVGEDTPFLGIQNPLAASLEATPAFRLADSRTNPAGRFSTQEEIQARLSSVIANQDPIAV
Assay [7] concerns Neuregulin-1 EGF-like domain. In words: binders of neuregulin-1 EGF-like domain, primary screen, biochemical, small-molecule microarray, 635 nm fluorescence (AID 1081).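 Further: binding of the protein to compounds printed on small-molecule microarray slides.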 Particulars: small-molecule microarray binding, higher = more signal.
Assay [8] can be described thus: FRG1 promoter luciferase signal modulators, primary screen, FRG1 inhibition for FSHD, cell-based, C2C12 myotubes, firefly/Renilla luciferase, luminescence (AID 1084). Particulars: higher = more signal, called active from +8 up or from −8 down.
A short description of assay [9]: binders of probe aFST on microarray, primary screen, stem cell growth factor project, biochemical, small-molecule microarray, fluorescence 635/667 (AID 1086).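 Further: score merges 667 nm fluorescence with signal-to-noise of each printed compound spot.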 Particulars: higher = more signal.
A short description of assay [10]: binders of probe aHhip on microarray, primary screen, stem cell growth factor project, biochemical, small-molecule microarray, fluorescence 635/667 (AID 1087).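 Further: score merges spot fluorescence at 667nm with spot signal to noise ratio.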 Conditions: higher = more signal.
The test system of assay [11] is PRMT1 (protein arginine N-methyltransferase 1). In words: PRMT1 binders on small-molecule microarrays, primary screen, biochemical, small-molecule microarray, 635 nm fluorescence (AID 1088).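 Further: binding of Prmt1 protein to compounds spotted on small-molecule microarray slides.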 Conditions: small-molecule microarray binding, higher = more signal.
Assay [12] is described as follows: yeast growth modulation, basal conditions, primary screen, YJM789 clinical isolate, OD600, 24 h (AID 1089).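 Further: growth of clinical yeast isolate S. cerevisiae YJM 789 seeded 1000 cells per well; test concentration not given here.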 Particulars: S. cerevisiae YJM789 growth, higher = more signal, called active from +8 up or from −8 down.
A short description of assay [13]: fission yeast growth modulation, primary screen, strain 972, OD600, 24 h, no modulator (AID 1090).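 Further: basal condition with compound alone and no growth modifier present; test concentration not given here.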 Particulars: S. pombe 972 growth, higher = more signal, called active from +8 up or from −8 down.
Assay [14] is described as follows: S. cerevisiae growth modulation with rapamycin, primary screen, strain BY4716, OD600, 96 h (AID 1091). Further: test concentration not given here. Conditions: higher = more signal, called active from +8 up or from −8 down.
The target of assay [15] is Torsin-1A-interacting protein 2 (Homo sapiens) (UniProt Q8NFQ8). In words: LULL1 binders on small-molecule microarray, primary screen, cell lysate, human LULL1 lysate, 635/667 nm fluorescence (AID 1092).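 Further: probe is lysate of COS7 cells overexpressing human LULL1; score merges per-feature 667 nm fluorescence with signal-to-noise.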 Particulars: hLULL1 lysate binding, 635 nm fluorescence, higher = more signal.
Chain of Torsin-1A-interacting protein 2 (Homo sapiens) (Q8NFQ8 whole entry, looked up): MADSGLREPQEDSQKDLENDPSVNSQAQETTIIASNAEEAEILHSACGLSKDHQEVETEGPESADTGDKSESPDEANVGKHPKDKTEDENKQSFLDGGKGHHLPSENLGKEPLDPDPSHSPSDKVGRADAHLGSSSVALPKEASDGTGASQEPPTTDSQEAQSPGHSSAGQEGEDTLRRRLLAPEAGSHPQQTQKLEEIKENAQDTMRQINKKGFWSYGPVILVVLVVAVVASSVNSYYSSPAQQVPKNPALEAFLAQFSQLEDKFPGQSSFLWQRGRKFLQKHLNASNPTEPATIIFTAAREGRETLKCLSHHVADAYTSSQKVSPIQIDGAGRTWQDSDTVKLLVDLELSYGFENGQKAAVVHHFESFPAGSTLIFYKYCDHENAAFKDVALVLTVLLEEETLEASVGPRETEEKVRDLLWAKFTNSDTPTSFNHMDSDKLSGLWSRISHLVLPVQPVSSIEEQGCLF
Assay [16] can be described thus: E. coli growth modulation, two-sided OD650, primary screen, E. coli filamentation project, strain DRC41, 24 h (AID 1093).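 Further: MC1000 strain lacking acrAB efflux and sulA so SOS filamentation is blocked; test concentration not given here.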 Conditions: OD650, 24 h, higher = more signal, called active from +8 up or from −8 down.
Assay [17] is described as follows: small-molecule microarray binders of probe aLefty2, primary screen, biochemical, biotinylated probe, 635/667 nm fluorescence (AID 1094).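 Further: score merges spot fluorescence near 667 nm with spot signal-to-noise ratio.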 Conditions: higher = more signal.
Assay [18] relates to Noggin (protein binding on small-molecule microarray). In words: Noggin binders on small-molecule microarray, primary screen, biochemical, 635/667 nm fluorescence (AID 1095).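 Further: score merges 667 nm feature fluorescence with signal to noise over triplicate slides.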 Particulars: 635 nm fluorescence, higher = more signal.
Assay [19] has as its target Neurogenic locus notch homolog protein 3 (Homo sapiens) (UniProt Q9UM47). In words: NOTCH3 binders on small-molecule microarray, primary screen, biochemical, 635/667 nm fluorescence (AID 1096). Particulars: NOTCH3 binding, 635 nm fluorescence, higher = more signal.
A short description of assay [20]: small-molecule microarray binders of probe aEGFR, primary screen, biochemical, biotinylated probe, 635/667 nm fluorescence (AID 1097).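 Further: probe is a biotinylated anti-EGFR antibody binding compounds printed on slides; score combines fluorescence near 667 nm and signal to noise of each spot.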 Conditions: higher = more signal.

For `CC(CCN1CCCc2nc(C)c(C)cc21)=NO[C@@H](C)c1cn([C@H](CO)Cc2ccccc2)nn1`, the composite z-score in assay [1] is -0.102; in [2], 0.417; in assay [3] it was -0.0257; in [4], 0.389; in assay [5] it was 0.414; in assay [6] it was -0.19. Besides, the composite z-score in assay [7] is 0.28; in [9], 0.4; in assay [10] it was -0.277; in assay [11] it was 0.279; in assay [15], 0.577; in assay [17] it was -0.114. Further, the composite z-score was 0.78 in [18], 0.713 in assay [19] and -0.0493 in assay [20]. Moreover, the z-score is -0.0338 (inactive) in assay [8]; 0.72 (inactive) in assay [12]; 0.47 (inactive) in assay [13]; 0.672 (inactive) in assay [14]; 0.923 (inactive) in [16].
In the case of `CCc1cc2c(nc1CC)CCN(CCC(C)=NOC[C@@H](C)[C@H](OCc1ccccc1)C(C)C)C2`, the composite z-score in assay [1] is -0.251; in assay [2], -0.176; in assay [3] it was -0.226; in assay [4], -1.25; in [5] it was -1.17; in [6], -0.769. Besides, the composite z-score in assay [7] is -0.47; in assay [9] it was -1.36; in assay [10], -0.132; in assay [11], 0.0757; in assay [15], 0.198; in assay [17], -0.224. Moreover, the figures for the composite z-score in assay [18], in assay [19] and in [20] were -0.249, -1.38 and -0.25, respectively. In addition, the z-score in [8] was -0.856 (inactive); in assay [12], -2.41 (inactive); in [13], -4.16 (inactive); in [14] it was -1.32 (inactive); in [16], -0.966 (inactive).
Consider `O=C1[C@H]2CCn3c(=O)n(Cc4cc5c(cc4Cl)OCO5)c(=O)n3[C@H]2[C@H](O)[C@@H]2O[C@H]12`, for which the composite z-score is 1.24 in [1]; -0.0222 in [2]; -0.162 in [3]; -0.244 in [4]; -0.382 in assay [5]; -0.156 in assay [6]. Also, the composite z-score was 0.801 in assay [7]; -0.332 in [9]; 0.0156 in assay [10]; -0.0582 in assay [11]; -0.297 in [15]; -0.255 in assay [17]. For the same molecule, the composite z-score in [18] is 0.27; in assay [19], -0.802; in assay [20], -0.173. The z-score in assay [8] is -0.162 (inactive); in [12] it was 0.821 (inactive); in [13], -0.315 (inactive); in assay [14] it was -0.224 (inactive); in assay [16], 0.662 (inactive).
In the case of `CN1CCc2nc(-c3ccccc3)c(-c3ccccc3)cc2C1`, the composite z-score is -0.16 in [1]; 0.0357 in assay [2]; -0.128 in assay [3]; 0.239 in [4]; 0.521 in assay [5]; -0.013 in assay [6]. The composite z-score was -0.326 in [7]; -0.117 in [9]; -0.148 in assay [10]; -0.288 in assay [11]; -0.0501 in [15]; 0.361 in assay [17]. Moreover, the values for the composite z-score in assay [18], in assay [19] and in [20] were 0.405, 0.157 and -0.0382, respectively. The z-score is -0.0006 (inactive) in assay [8]; 0.0301 (inactive) in assay [12]; 0.173 (inactive) in assay [13]; -1.35 (inactive) in assay [14]; 0.697 (inactive) in assay [16].
For `COc1ccc(O[C@H]2C=C[C@@H](c3ccccc3)O[C@@H]2CO)cc1`, the composite z-score in [1] is -0.176; in assay [2], -0.15; in assay [3] it was -0.121; in assay [4], 0.291; in assay [5], -0.359; in [6], -0.224. Also, the composite z-score in assay [7] is -0.134; in [9] it was -0.221; in assay [10] it was 0.0458; in assay [11], 0.018; in [15] it was 0.0141; in assay [17] it was -0.0603. Moreover, the composite z-score in [18] is 0.14; in assay [19], 0.0607; in assay [20], -0.0146. The z-score in assay [8] is 0.403 (inactive); in [12] it was 0.711 (inactive); in assay [13] it was -1.27 (inactive); in assay [14], -1.02 (inactive); in assay [16] it was 0.299 (inactive).
